Laboratory results published in PubChem BioAssay (NCI).
Compounds without any hit were thinned out: in the full panel of roughly 79,000, 15% have a hit. Values without a mark were called inactive. Active and inactive are the calls of the source. No stated cut-off is given here; in the data, active means growth inhibition above about 70%; inactive means the rest. Where a SMILES comes first, the peptide text is derived from it. The star is where a group is joined. Cbz = O=C(OCc1ccccc1)*; Boc = CC(C)(C)OC(=O)*; OSu = O=C1CCC(=O)N1O*; Bn = c1ccc(C*)cc1

Legend:
[1] = NCI Yeast Anticancer Drug Screen. Data for the rad50 strain (AID 155);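 further: 0% = growth of vehicle-only cultures of the same strain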; settings: S. cerevisiae rad50 strain growth inhibition, active compounds read high
How it was run: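 Cells are treated with compound, grown, and their growth is then scored against vehicle-only cultures of the same repair-deficient yeast strain.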

[2] = NCI Yeast Anticancer Drug Screen. Data for the mec2-1 strain (AID 157); settings: S. cerevisiae mec2-1 strain, active compounds read high
How it was run: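 Yeast mec2-1 mutant treated with compound. Readout: growth inhibition vs vehicle controls.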

[3] = NCI Yeast Anticancer Drug Screen. Data for the sgs1 mgt1 strain (AID 161);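 further: 0% = growth of cultures given vehicle only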; settings: S. cerevisiae sgs1 mgt1 strain, active compounds read high
How it was run: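 Inhibition of yeast growth, normalised to vehicle-treated controls, is reported for a strain bearing genetic alterations in DNA damage repair.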

[4] = NCI Yeast Anticancer Drug Screen. Data for the cln2 rad14 strain (AID 165);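 further: 0% = growth equal to vehicle treated cultures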; settings: S. cerevisiae cln2 rad14 strain, active compounds read high
How it was run: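 cln2 rad14 yeast strain; compound exposure; growth inhibition read vs vehicle controls.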

[5] = NCI Yeast Anticancer Drug Screen. Data for the bub3 strain (AID 167); settings: S. cerevisiae bub3 mutant strain, active compounds read high
How it was run: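 Part of a panel of yeast mutants defective in DNA damage repair or cell cycle regulation. Each strain is grown with compound, and inhibition is calculated relative to solvent-treated cultures.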

[6] = NCI Yeast Anticancer Drug Screen. Data for the mlh1 rad18 strain (AID 175); settings: S. cerevisiae mlh1 rad18 strain growth inhibition, active compounds read high
How it was run: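 Yeast w/ defined DNA-repair lesions; compound exposure; growth vs vehicle controls → % inhibition.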

[7] = at 5.0 µM (retest, dose inferred, filed as 0.5)
[8] = at 50.0 µM (retest, dose inferred, filed as 5.0)

Row | Structure (SMILES) | growth inhibition [1, 7] | growth inhibition [1, 8] | growth inhibition ([1]; at 50.0 µM) | growth inhibition [2, 7] | growth inhibition [2, 8] | growth inhibition ([2]; at 50.0 µM) | growth inhibition [3, 7] | growth inhibition [3, 8] | growth inhibition ([3]; at 50.0 µM) | growth inhibition [4, 7] | growth inhibition [4, 8] | growth inhibition ([4]; at 50.0 µM) | growth inhibition [5, 7] | growth inhibition [5, 8] | growth inhibition ([5]; at 50.0 µM) | growth inhibition [6, 7] | growth inhibition [6, 8] | growth inhibition ([6]; at 50.0 µM)
1 | N#CC1Sc2ccccc2N1C(=O)Oc1ccccc1 (configuration not stated) | 3% | 98% (active) | 98.8% (active) | 0% | 98% (active) | 98.7% (active) | 5% | 98% (active) | 98.8% (active) | 3% | 97% (active) | 98.2% (active) | 15% | 98% (active) | 99.1% (active) | 5% | 98% (active) | 98.8% (active)
2 | Cc1[nH]nc(C(=O)N/N=C/c2ccccc2Cl)c1N=NN(C)C | 41% | 91% (active) | 92.5% (active) | 50% | 93% (active) | 92.4% (active) | 33% | 94% (active) | 91.9% (active) | 5% | 93% (active) | 93.7% (active) | 12% | 88% (active) | 89.7% (active) | 72% (active) | 94% (active) | 95.3% (active)
3 | COc1ccc(N=Nc2ccc(O)cc2)cc1 | 7% | 40% | 96.5% (active) | -5% | 62% | 96% (active) | 2% | 16% | 97.5% (active) | 7% | 59% | 92% (active) | -22% | 88% (active) | 96.4% (active) | 8% | 65% | 97% (active)
4 | CCCCCCCCCCCCNC(=O)C[n+]1ccc(C(N)=O)cc1 | -34% | 72% (active) | 61.2% | -6% | 61% | 49% | 1% | 77% (active) | 74.2% (active) | -6% | 86% (active) | 24.6% | -9% | 94% (active) | 29.2% | 0% | 92% (active) | 41.8%
5 | CC(C)(C)OC(=O)NC(Cc1ccc(OCc2ccccc2)cc1)C(=O)NC(CCCCNC(=O)OCc1ccccc1)C(=O)ON1C(=O)CCC1=O (configuration not stated) (Boc-Tyr(Bn)-Lys(Cbz)-OSu; configuration not given here) | 47% | 73% (active) | 64.2% | 31% | 66% | 48.5% | 40% | 64% | 38.9% | 31% | 50% | 55.5% | 37% | 70% (active) | 62.5% | 51% | 83% (active) | 57%
6 | NC(=S)C(=S)N/C=C(/c1ccc(Cl)cc1)S(=O)(=O)Cc1ccc(Cl)cc1 | 1% | 98% (active) | 97.3% (active) | -17% | 99% (active) | 96.2% (active) | -3% | 98% (active) | 96.8% (active) | -19% | 97% (active) | 94.8% (active) | 21% | 98% (active) | 96.7% (active) | 4% | 98% (active) | 97.3% (active)
7 | N#CCN1CCCCCc2ccccc21 | -4% | -3% | -26.6% | 0% | -18% | -12.7% | -29% | -29% | -3.15% | 9% | -1% | 11.2% | -14% | -32% | -3.2% | -18% | -18% | -7.65%
8 | COc1ccc(C2C(C#N)(C#N)C2(C#N)C#N)cc1 | 16% | 98% (active) | 63.5% | 19% | 99% (active) | 96.5% (active) | 21% | 98% (active) | 98.3% (active) | 2% | 99% (active) | 88% (active) | 6% | 98% (active) | 94.8% (active) | 22% | 99% (active) | 92.7% (active)
9 | O=Cc1[nH]c(=S)[nH]c(=O)c1Cc1cccc2ccccc12 | -8% | 96% (active) | 97.9% (active) | -3% | 98% (active) | 97.8% (active) | 11% | 99% (active) | 98.8% (active) | 0% | 98% (active) | 91.8% (active) | -19% | 98% (active) | 98% (active) | -3% | 98% (active) | 98.9% (active)
